KB-3-1 cytotox: qHTS assay for MDR1-selective chemotherapeutics: Primary screen using the parental adenocarcinoma cell KB-3-1 | actives 1.4% (n = 400,000) | Potency, µM (series often up to 46.1 µM), usual class: cytotoxic | KB-3-1 viability, CellTiter-Glo ATP luminescence, 72 h; note: nearly all actives have a fitted effect of over 60% in size
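Parental KB-3-1 adenocarcinoma cells in phenol-red-free DMEM with 10% FBS were pin-treated with compounds at several concentrations, incubated 72 h at 37 °C, and viability read by CellTiter-Glo luminescence; concentration-effect curves were fitted after normalization.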
D3 ag: qHTS of D3 Dopamine Receptor Agonist: qHTS | D(3) dopamine receptor (Homo sapiens), P35462 | D3R DiscoveRx beta-arrestin cells, luminescence, 90 min | max activation, % | actives 0.58% (n = 410,000); in the data active = max activation above about 30%
Target sequence (P35462 whole entry, looked up): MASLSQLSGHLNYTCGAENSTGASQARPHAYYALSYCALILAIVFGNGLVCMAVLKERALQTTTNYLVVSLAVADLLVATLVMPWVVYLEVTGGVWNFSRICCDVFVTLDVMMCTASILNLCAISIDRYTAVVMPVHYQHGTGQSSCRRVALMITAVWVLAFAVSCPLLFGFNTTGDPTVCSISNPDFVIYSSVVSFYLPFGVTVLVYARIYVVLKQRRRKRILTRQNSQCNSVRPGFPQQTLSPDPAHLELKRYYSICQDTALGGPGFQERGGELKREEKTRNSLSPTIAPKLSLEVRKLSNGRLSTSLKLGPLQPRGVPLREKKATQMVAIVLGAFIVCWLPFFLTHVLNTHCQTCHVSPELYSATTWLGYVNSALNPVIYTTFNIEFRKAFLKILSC
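Cells at 1500/well, incubated overnight, then treated with pinned compounds (dopamine as control) for 90 min at 37 degrees C. DiscoveRx reagent added for 30 - 60 minutes at room temperature; luminescence read.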
DRD3 antagonist: qHTS of D3 Dopamine Receptor Antagonist: qHTS; D(3) dopamine receptor (Homo sapiens), P35462; D3R cells, DiscoveRx beta-arrestin luminescence, antagonist mode; stronger effect = lower value; max response, negative = inhibition, %; actives 2.5% (n = 360,000); in the data active = max response below about -50%; inconclusive = no clear call, values can overlap the other calls
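Cells plated overnight at 1500 cells/well, then exposed to library compounds with dopamine controls for 90 minutes at 37 degrees C. DiscoveRx reagent added for 30–60 minutes at room temperature; luminescence read, quantitative HTS format.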
SW480 rerep: A quantitative high throughput screen for small molecules that induce DNA re-replication in SW480 colon adenocarcinoma cells; Potency, µM (top dose mostly 46.1 µM), actives largely listed as activators; SW480 DNA re-replication, Hoechst DNA content imaging, 48 h; actives 1.8% (n = 340,000); note: nearly all actives have a fitted effect of over 55% in size
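DNA re-replication was detected as more nuclei of elevated Hoechst intensity after 48 hr exposure to compound (23 nL pinned per well of 250 cells).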
KB-V1 MDR tox: qHTS assay for MDR1-selective chemotherapeutics: Primary screen using the drug-selected MDR subline cells KB-V1 | Potency, µM (series often up to 46.1 µM), hits mostly cytotoxic | actives 3.4% (n = 400,000) | KB-V1 MDR cells viability, CellTiter-Glo, 72 h; note: nearly all actives have a fitted effect of over 60% in size
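KB-V1 MDR subline cells in DMEM (phenol-red free, 10% FBS) exposed to compounds in qHTS concentration series for 72 h at 37 degrees C. Viability read by CellTiter-Glo luminescence; concentration-effect curves fitted after normalization and correction.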
MCF10A rerep: A quantitative high throughput screen for small molecules that induce DNA re-replication in MCF 10a normal breast cells; AID 624296, 2012; MCF 10A DNA re-replication, Hoechst nuclear intensity, 48 h; Potency, µM (series often up to 46.1 µM), hits mostly activators; actives 2.9% (n = 350,000); note: nearly all actives have a fitted effect of over 50% in size
Large screens that a line does not name were inactive. Shown are actives, neighbours in structure and some others; about 8.9% of the full set was active somewhere. Unless noted, calls come from the whole dose curve; as a rule, active = well fitted curve in the direction sought with a large enough effect; inconclusive = small, poorly fitted or top-dose-only effect, or another doubt; inactive = no such curve, though single readings can be large; an effect the other way counts as inactive or inconclusive.

Cc1ccc(NC(=S)NNc2ncc(C(F)(F)F)cc2Cl)cc1	KB-3-1 cytotox inconclusive, DRD3 antagonist -68
COc1ccccc1-c1cnn2c(NC3CCCC3)cc(C)nc12	KB-V1 MDR tox inconclusive, MCF10A rerep 16µM
O=C(Nc1cccc(-c2cn3ccccc3n2)c1)c1cccc(Cl)c1	KB-V1 MDR tox 9.2µM, MCF10A rerep inconclusive
CCc1cccc(NC(=O)CCN2C(=O)c3ccccc3Sc3ncccc32)c1	none (no result: KB-3-1 cytotox, DRD3 antagonist, SW480 rerep, KB-V1 MDR tox, MCF10A rerep)
Cc1ccc(N2CCN(c3nc4ccc(C(=O)c5ccccc5)cc4n4cnnc34)CC2)c(C)c1	none (no result: DRD3 antagonist, SW480 rerep, MCF10A rerep)
CCCn1c(-c2ccccc2)cc(SC)c(C#N)c1=O	SW480 rerep 5.8µM
O=C(O)c1cccc2c3c([nH]c12)CCCC3	SW480 rerep inconclusive
CCn1c(SCC(=O)Nc2ccccc2OC)nc2ccccc2c1=O	KB-V1 MDR tox inconclusive, MCF10A rerep inconclusive
COc1ccc(/C=N/NC(=O)c2cccc(Br)c2)cc1CSc1ccccn1	KB-3-1 cytotox inconclusive, SW480 rerep inconclusive, KB-V1 MDR tox 12µM, MCF10A rerep 15µM
CC(C)CN(CC(C)C)C1=N/C(=C\c2ccco2)C(=O)N1c1ccccc1	DRD3 antagonist inconclusive, SW480 rerep inconclusive, MCF10A rerep 15µM
CC(C)CC(=O)Nc1ccc2nc(SCC(=O)N3CCc4ccccc43)sc2c1	none (no result: DRD3 antagonist, SW480 rerep, MCF10A rerep)
O=C(Nc1ccccc1Cl)c1ccc2c(=O)n3c(nc2c1)CCC3	none
Cn1c(CSc2nc3ccccc3s2)n[nH]c1=S	DRD3 antagonist -64.7
Cc1nc2c(=O)n(C)c(=O)n(C)c2nc1Cl	KB-3-1 cytotox 14.6µM, DRD3 antagonist -50.5, SW480 rerep inconclusive, KB-V1 MDR tox inconclusive, MCF10A rerep 1.84µM
CC(=O)c1ccc(NC(=O)c2ccc(COc3ccccc3[N+](=O)[O-])o2)cc1	KB-3-1 cytotox inconclusive, KB-V1 MDR tox 10µM
O=C(CSc1oc(-c2ccccc2)nc1S(=O)(=O)c1ccc(Cl)cc1)NC1CCCCC1	none (no result: DRD3 antagonist, SW480 rerep, MCF10A rerep)
CCOC(=O)c1nc(Nc2ccc(C(=O)OCC(C)C)cc2)c2ccccc2n1	none (no result: DRD3 antagonist, SW480 rerep, MCF10A rerep)
COc1ccc(OCC(O)CN2CCN(c3ccc(OC)cc3)CC2)cc1 (configuration not stated)	DRD3 antagonist inconclusive
O=C(OCc1ccccc1)N1CCN(C(c2ccnc3ccccc23)c2nnnn2-c2ccc3c(c2)OCCO3)CC1 (configuration not stated)	KB-3-1 cytotox 23µM, KB-V1 MDR tox inconclusive (no result: SW480 rerep, MCF10A rerep)
COc1ccc(C(=O)NCc2nc(-c3cccc(C)c3)no2)cc1OC	none (no result: KB-3-1 cytotox, DRD3 antagonist, SW480 rerep, KB-V1 MDR tox, MCF10A rerep)
O=S(=O)(c1ccc(N2CCC(c3ccc(Cl)cc3)=N2)cc1)N(CCO)CCO	SW480 rerep 0.58µM, MCF10A rerep inconclusive
COc1ccc(OC)c(NP2(=O)OCC(C)([N+](=O)[O-])CO2)c1 (configuration not stated)	none
Cc1ccc(N(Cc2ccc([N+](=O)[O-])cc2)C(=O)c2ccco2)cc1C	KB-V1 MDR tox 10µM
COc1ccc(OCCN2CCC(C(=O)NC(c3ccc(Cl)cc3)c3ncccc3C)CC2)cc1 (configuration not stated)	DRD3 antagonist -73 (no result: SW480 rerep, MCF10A rerep)
Cn1c(=O)c2c(c3ccccc31)OC(=O)CC2c1ccc(C(F)(F)F)cc1 (configuration not stated)	none (no result: DRD3 antagonist, SW480 rerep, MCF10A rerep)
Cc1cc[n+](CCC2CCCCC2)cc1	KB-3-1 cytotox 21µM (no result: D3 ag, DRD3 antagonist, SW480 rerep, MCF10A rerep)
COc1cc(/C=c2\sc3n(c2=O)CCCN=3)ccc1O	SW480 rerep inconclusive
CC(C)c1ccc(/C=C/C(=O)N2CCCCCC2)cc1	DRD3 antagonist inconclusive, MCF10A rerep 23.1µM
CCSc1nc2ccccc2n1C(=O)/C=C\c1ccc(OC)c(OC)c1	KB-3-1 cytotox inconclusive, DRD3 antagonist -54, SW480 rerep 8.2µM, KB-V1 MDR tox inconclusive, MCF10A rerep 4.1µM
Cc1cc(C)n2nc(CNC(=O)c3c(F)cccc3F)nc2n1	none (no result: DRD3 antagonist, SW480 rerep, MCF10A rerep)
CCCc1nc(SCC(=O)Nc2nc3c(s2)CCCC3)c2ccccc2n1	MCF10A rerep 16µM
Cc1c(CNCCCc2ccccc2)c(C(=O)O)c(C)n1Cc1ccc(Cl)cc1	none (no result: DRD3 antagonist, SW480 rerep, MCF10A rerep)
COC(=O)/C=C1\SC(=NC(=O)c2ccc(-c3ccccc3)cc2)NC1=O	MCF10A rerep inconclusive
CC(=O)c1sc(-c2ccccc2)cc1NS(=O)(=O)c1ccccc1	none
Cc1ccc(Sc2c(C)nn(C(=O)COc3ccc(F)cc3)c2C)cc1	none (no result: DRD3 antagonist, SW480 rerep, MCF10A rerep)
Cc1ccccc1NC(=S)NCc1cccn1C	none
Cc1onc(-c2c(Cl)cccc2Cl)c1C(=O)NCC1CCCO1 (configuration not stated)	DRD3 antagonist -105
CC(C(=O)NC(=O)NC1CCCCC1)N1CCN(c2ccc(O)cc2)CC1 (configuration not stated)	KB-V1 MDR tox 23µM
CCc1ccc(-c2cc(C(F)(F)F)n3nc(C(=O)Nc4c(C)nn(Cc5ccc(F)cc5)c4C)cc3n2)s1	KB-3-1 cytotox inconclusive, SW480 rerep 8.2µM, KB-V1 MDR tox inconclusive, MCF10A rerep inconclusive
COc1cccc(N2CCN(c3c(C#N)c(C(F)(F)F)nn3C)CC2)c1	KB-V1 MDR tox 13µM
COCCn1c(SCC(=O)N2CC(=O)Nc3ccccc32)nc2ccccc2c1=O	SW480 rerep inconclusive
Cc1ccc2[nH]c(=O)c3cc(C(=O)NCCCN4CCC(C)CC4)sc3c2c1	none (no result: DRD3 antagonist, SW480 rerep, MCF10A rerep)
Cc1cc(C)cc(NC(=O)N2CCC(CN3CCCCCC3)CC2)c1	none (no result: KB-3-1 cytotox, DRD3 antagonist, SW480 rerep, KB-V1 MDR tox, MCF10A rerep)
COC(=O)c1ccc(NC(=O)c2c(NCc3ccc(C)o3)sc3c2CCCC3)cc1	none (no result: DRD3 antagonist, SW480 rerep, MCF10A rerep)
COc1ccc(Cn2c(=N)c(C(=O)NCC3CCCO3)cc3c(=O)n4ccccc4nc32)cc1 (configuration not stated)	SW480 rerep inconclusive, MCF10A rerep 15µM
